Assay outcomes as filed in PubChem BioAssay.
WRN helicase inh: qHTS for Inhibitors of WRN Helicase; WRN helicase unwinding, fluorescent forked duplex, kinetic; Potency, µM (highest dose often 114 µM), actives largely listed as inhibitors; 0.46% of 360,000 active; AID 651768, 2012; also: nearly all actives have a fitted effect of over 55% in size
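WRN at 20 nM final preincubated with compound 15 min at room temperature; reaction started with 100 nM fluorophore/quencher forked duplex oligonucleotide and 2 mM ATP final. Unwinding followed kinetically by red fluorescence (ex 525, em 598 nm).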
POLI inh: qHTS for Inhibitors of Polymerase Iota. DNA polymerase iota (Homo sapiens), Q9UNA4. Pol iota fluorescent replication assay, 10 min. Potency, µM (series often up to 115 µM), most hits filed as inhibitors. 1% of 390,000 active. AID 588590, 2011
Target sequence (Q9UNA4 whole entry, looked up): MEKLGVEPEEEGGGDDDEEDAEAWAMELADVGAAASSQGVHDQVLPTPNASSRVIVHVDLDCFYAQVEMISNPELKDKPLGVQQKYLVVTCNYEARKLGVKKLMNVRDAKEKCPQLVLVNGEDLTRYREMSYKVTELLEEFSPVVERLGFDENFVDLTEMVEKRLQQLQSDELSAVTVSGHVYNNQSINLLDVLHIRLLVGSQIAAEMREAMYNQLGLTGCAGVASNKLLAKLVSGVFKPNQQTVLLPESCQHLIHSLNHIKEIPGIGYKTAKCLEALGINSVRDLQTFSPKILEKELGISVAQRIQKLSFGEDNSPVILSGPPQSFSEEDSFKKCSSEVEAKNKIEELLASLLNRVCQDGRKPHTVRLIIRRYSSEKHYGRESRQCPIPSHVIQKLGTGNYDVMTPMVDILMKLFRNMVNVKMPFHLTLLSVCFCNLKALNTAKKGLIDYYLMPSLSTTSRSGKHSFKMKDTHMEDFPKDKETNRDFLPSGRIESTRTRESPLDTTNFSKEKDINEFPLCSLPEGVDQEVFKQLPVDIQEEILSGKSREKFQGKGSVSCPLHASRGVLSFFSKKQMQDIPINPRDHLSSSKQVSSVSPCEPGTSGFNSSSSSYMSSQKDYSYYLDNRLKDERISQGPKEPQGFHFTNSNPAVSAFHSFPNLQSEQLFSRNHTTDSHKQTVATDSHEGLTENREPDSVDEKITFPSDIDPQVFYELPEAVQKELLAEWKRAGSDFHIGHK
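Fluorescent replication assay read twice, at 0 min and 10 min after adding 50 nM (final) substrate. Enzyme (10 nM) and compounds were first incubated 15 min at room temperature; enzyme-free buffer wells were negative controls.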
Pol eta inh-1: qHTS for Inhibitors of Polymerase Eta; DNA polymerase eta (Homo sapiens), Q9Y253; Potency, µM (series often up to 114 µM), usual class: inhibitors; recombinant Pol eta, fluorescent DNA replication assay; AID 588591, 2011; 1.2% of 390,000 active
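Pol eta (10 nM) was preincubated with compounds for 15 min at room temperature, after which fluorescent replication substrate (50 nM final) was added to start the reaction. Fluorescence was read kinetically at 0 and 10 min.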
Pol kappa inh-1: qHTS for Inhibitors of Polymerase Kappa. Potency, µM (highest dose often 107 µM), usual class: inhibitors. AID 588579, 2011. DNA polymerase kappa (Homo sapiens), Q9UBT6. 0.53% of 400,000 active. purified Pol kappa, fluorescent DNA synthesis assay, 10 min
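Kinetic fluorescence readout at 0 and 10 min followed reaction start with substrate at 50 nM final. Beforehand, enzyme (10 nM Pol kappa) stood 15 min with compound at room temperature; buffer-only wells were negative controls.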
FEN1 inhibitor: qHTS Assay for the Inhibitors of Human Flap endonuclease 1 (FEN1). P39748. 0.35% of 390,000 active. AID 588795, 2011. Recombinant FEN1 flap cleavage, fluorescence, 15 min. Potency, µM (doses to about 114 µM), most hits filed as inhibitors; also: nearly all actives have a fitted effect of over 65% in size
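Potency values derive from four-parameter Hill fits of normalized qHTS data. The reaction used 10 nM FEN1 preincubated 15 min at room temperature with compound, then 50 nM DNA substrate, read at 0 and 15 min.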
Pol beta inh: qHTS Assay for Inhibitors of DNA Polymerase Beta; Pol beta primer extension/strand displacement, fluorescence kinetic; 1.3% of 340,000 active; Potency, µM (top dose mostly 114 µM), hits mostly inhibitors; AID 485314, 2010; P06746
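Enzyme-only controls used 10 nM Pol beta; buffer lacking enzyme served as negative control. Compound preincubated 15 min, then 50 nM substrate added; 0 and 10 min reads at room temperature.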
GALK confirm: Confirmation Assay for Inhibitors of Human Galactokinase (GALK); shares compounds with Pol eta inh-1; purified GALK, Kinase-Glo ATP depletion luminescence; Potency, µM (titrated, usually from 115 µM), most hits filed as inhibitors; 70% of 150 active; AID 2015, 2009
GALK redox cs: Confirmatory Assay for Inhibitors of Human Galactokinase (GALK): Phenol-HRP redox assay counterscreen. Phenol red-HRP H2O2 redox cycling, absorbance 600 nm. shares compounds with Pol eta inh-1. Potency, µM (titrated, usually from 115 µM), most hits filed as inhibitors. 40% of 150 active
HEK293 viability: Secondary Assay for Inhibitors of Human Galactokinase (GALK): HEK-293 Cell Viability Assay. shares compounds with Pol eta inh-1. HEK-293 viability, ATP luminescence (CellTiter-Glo), 24/48 h. Potency, µM (doses to about 46.1 µM), usual class: inhibitors. 10% of 170 active
Pol kappa inh-2: qHTS for Inhibitors of Polymerase Kappa: Confirmatory Assay for Cherry-picked Compounds | purified Pol-kappa, fluorescent strand-displacement substrate | Potency, µM, usual class: inhibitors | 76% of 920 active | shares compounds with Pol eta inh-1 | AID 720501, 2013
Pol eta inh-2: qHTS for Inhibitors of Polymerase Eta: Confirmatory Assay for Cherry-picked Compounds | shares compounds with Pol eta inh-1 | Pol eta primer extension, TAMRA/BHQ fluorescence, 10 min | Potency, µM, hits mostly inhibitors | 64% of 2,600 active
A number is an active result; [ ] = remark or other dose. Rows were chosen to be rich in hits. Some 2.4% of all compounds tested hit in one or more screens of this group. Calls follow the shape of the dose curve; as a rule, active = well fitted curve in the direction sought with a large enough effect; inconclusive = small, poorly fitted or top-dose-only effect, or another doubt; inactive = no such curve, though single readings can be large; an effect the other way counts as inactive or inconclusive.

For CCOc1ccc(-c2nn(-c3ccccc3)cc2/C=C2\SC(=S)N(C3CCS(=O)(=O)C3)C2=O)cc1 (centres undefined) the results were WRN helicase inh inactive, POLI inh inactive, Pol eta inh-1 inactive, Pol kappa inh-1 inactive, FEN1 inhibitor inactive and Pol beta inh inactive.
For COc1ccc(C(=O)COC(=O)c2ccc3c(c2)OCCO3)c(OC)c1 the results were WRN helicase inh inactive, POLI inh inconclusive, Pol eta inh-1 inconclusive, Pol kappa inh-1 inactive and FEN1 inhibitor inactive.
`CCc1ccc(OCC(=O)Nc2c(C(=O)c3ccccc3)oc3ccccc23)cc1` gave POLI inh inactive, Pol eta inh-1 inactive, Pol kappa inh-1 inactive, FEN1 inhibitor inactive and Pol beta inh inactive.
For O=c1[nH]c2cnccc2n1-c1ccccc1 the results were WRN helicase inh inactive, POLI inh inactive, Pol eta inh-1 inactive, Pol kappa inh-1 inactive, FEN1 inhibitor inactive and Pol beta inh inactive.
Screening O=C(Nc1nc(-c2ccco2)c(-c2ccco2)s1)c1cnccn1 returned WRN helicase inh inactive[11.6 µM], POLI inh 50µM, Pol eta inh-1 inconclusive, Pol kappa inh-1 inconclusive, FEN1 inhibitor inactive and Pol eta inh-2 76.
Cc1ccc(NC(=O)CSc2nc(-c3ccco3)nc3cc(=O)[nH]n23)c(Cl)c1 was read as WRN helicase inh inactive[11.6 µM], POLI inh 40µM, Pol eta inh-1 45µM, Pol kappa inh-1 inconclusive, FEN1 inhibitor inactive, Pol beta inh 50µM and Pol eta inh-2 48.
`CCOc1ccc(/C=C(\C#N)c2nc(-c3cc4ccccc4oc3=O)cs2)c(OCC)c1` gave POLI inh inactive, Pol kappa inh-1 inactive, FEN1 inhibitor inactive and Pol beta inh inactive.
`COc1cc(/C=C2/C(=O)NN(c3ccc(Cl)c(Cl)c3)C2=O)cc([N+](=O)[O-])c1O` gave WRN helicase inh 50µM, POLI inh 18µM, Pol eta inh-1 20µM, Pol kappa inh-1 inactive, FEN1 inhibitor inconclusive, Pol beta inh 20µM, GALK confirm 33µM, GALK redox cs inactive, HEK293 viability inactive and Pol eta inh-2 30.
Fc1ccccc1-c1ccc(-c2nc3ccc(Cl)cn3c2Nc2ccc(Cl)cc2)o1 was read as POLI inh inactive, Pol kappa inh-1 inconclusive and FEN1 inhibitor inactive.
Screening CCOC(=O)c1cc2c(=O)n3ccccc3nc2n(CC(C)C)c1=NC(=O)COc1ccc(Cl)cc1 returned POLI inh inactive, Pol eta inh-1 inactive, Pol kappa inh-1 inactive, FEN1 inhibitor inactive and Pol beta inh inactive.
For O=C(O)c1cc(S(=O)(=O)O)cc(Nc2c3ccccc3nc3ccccc23)c1O the results were WRN helicase inh inactive[11.6 µM], POLI inh inconclusive, Pol eta inh-1 22.4µM, Pol kappa inh-1 inconclusive, FEN1 inhibitor inactive, Pol beta inh inactive, Pol kappa inh-2 16.8 and Pol eta inh-2 30.1.
Screening S=c1[nH]nc(-c2cc(-c3ccccc3)n[nH]2)n1/N=C/c1ccc(Br)s1 returned WRN helicase inh inactive[11.6 µM], POLI inh 22µM, Pol eta inh-1 inconclusive, Pol kappa inh-1 inconclusive, FEN1 inhibitor inconclusive, Pol beta inh 18µM, Pol kappa inh-2 42 and Pol eta inh-2 inconclusive.
Screening COc1cccc(N2CCN(c3ncnc4onc(-c5ccc(Cl)cc5)c34)CC2)c1 returned POLI inh inactive, Pol eta inh-1 inactive, Pol kappa inh-1 inactive, FEN1 inhibitor inactive and Pol beta inh inactive.
Screening COCCCNc1nc(N)c([N+](=O)[O-])c(Nc2cc(OC)ccc2OC)n1 returned WRN helicase inh inactive, POLI inh inactive, Pol eta inh-1 inactive, Pol kappa inh-1 inactive, FEN1 inhibitor inactive and Pol beta inh inactive.
`O=C(c1ccc2c(=O)n(Cc3ccc4c(c3)OCO4)c(=S)[nH]c2c1)N1CCN(Cc2ccccc2)CC1` gave POLI inh inactive, Pol kappa inh-1 inactive and FEN1 inhibitor inactive.
Cc1nnc(SCc2ccccc2Cl)c2cc3sccc3n12 was read as POLI inh inactive, Pol eta inh-1 inactive, Pol kappa inh-1 inactive, FEN1 inhibitor inactive and Pol beta inh inconclusive.
Screening CCn1c(C)cc(/C=C2\NC(=O)N(CC(=O)Nc3cccc(C)c3)C2=O)c1C returned WRN helicase inh inactive, POLI inh inactive, Pol eta inh-1 inactive, Pol kappa inh-1 inactive, FEN1 inhibitor inactive and Pol beta inh inactive.
Screening Cc1cc2c(SCC(=O)Nc3cccc(O)c3)ncnc2s1 returned WRN helicase inh inconclusive, POLI inh inconclusive, Pol eta inh-1 22.4µM, Pol kappa inh-1 89.1µM, FEN1 inhibitor 44.7µM, Pol kappa inh-2 21.2 and Pol eta inh-2 75.7.
For CC1=C2C(CCS2(=O)=O)CC2(C1)C(=O)OC(C)(C)OC2=O (centres undefined) the results were WRN helicase inh inactive, POLI inh inconclusive, Pol eta inh-1 79µM, Pol kappa inh-1 inconclusive, FEN1 inhibitor inactive, Pol beta inh inconclusive and Pol eta inh-2 inconclusive.
Screening O=C1c2cccc3cccc(c23)C(=O)N1c1ccc2ncccc2c1 returned WRN helicase inh 79µM, POLI inh inconclusive, Pol eta inh-1 inconclusive, Pol kappa inh-1 inconclusive, FEN1 inhibitor inconclusive, Pol beta inh 32µM and Pol kappa inh-2 inconclusive.
